Our source for the growth values is PubChem BioAssay (NCI).

Holding throughout (assay): NCI-60 one-dose screen, 48 h (100 = growth as untreated, 0 = no growth, -100 = all killed)
Holding throughout (conditions): 10 µM unless noted

The test system of assay [1] is NCI-H23 lung.
Assay [2] relates to NCI-H226 lung.
Assay [3] deals with NCI-H322M lung.
Assay [4] has as its system HOP-62 NSCLC.
Assay [5] concerns NCI-H460 lung.
Assay [6] has as its system HOP-92 NSCLC.
In assay [7] the test system is NCI-H522 lung.
In assay [8] the test system is A549/ATCC NSCLC.
In assay [9] the test system is 786-0 renal.
For assay [10], the system named is COLO 205 colon.

About 83,000 compounds went through this panel and 20% of them were active in at least one assay; those are over-represented in the sample as a whole.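 Plates (96-well) were seeded with cells, treated with compound at one concentration, and incubated for 48 hours before percent growth was determined.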 A number with no mark means an inactive call. Active and inactive are the calls of the source. How the source made its calls: active means growth percent below 10; inactive means the rest.

`O=C([O][Hg][CH2]C1COCC([CH2][Hg][O]C(=O)c2ccccc2)O1)c1ccccc1` (stereo not given): the growth in [1] was 90.2%; in assay [2], 106%; in [3], 110%; in [4] it was 127%; in assay [5], 106%; in [6] it was 77%. In addition, the growth in assay [7] was -53.3% (active); in [8], 105%; in assay [9] it was 104%; in assay [10], -23.1% (active).

As to `CCOc1ccccc1C(=O)OCC(Cl)(Cl)Cl`, the growth was 102% in assay [1]; 101% in [2]; 102% in assay [3]; 99.9% in assay [4]; 107% in assay [5]; 113% in assay [6]. Moreover, the growth is 105% in assay [7], 106% in [8], 99.6% in assay [9] and 102% in assay [10].

As to `COC(=O)[C@@H](C)C[C@H](Cc1ccccc1)NC(=O)c1csc([C@@H](C[C@H](C(C)C)N(C)C(=O)[C@H](C)NC(=O)[C@H]2CCCN2C)OC(C)=O)n1`, the growth in assay [1] is 60.8%; in [2] it was 68.2%; in [3], 63.7%; in assay [4], 63.6%; in assay [5], 30.9%; in assay [6], 37.6%. Besides, the growth in assay [7] is -10.7% (active); in assay [8] it was 83%; in assay [9], 45%; in [10], 22.8%.

As for `Brc1ccc2c(c1)c(-c1nc(-c3c[nH]c4ncccc34)cs1)cn2CCN1CCCCC1`, the growth is 89% in assay [1]; 80% in assay [2]; 65.6% in assay [3]; 88.7% in assay [4]; 67.4% in assay [5]; 37.1% in assay [6]. For the same molecule, the growth in assay [7] was 68.8%; in assay [8] it was 67.5%; in assay [9], 53%; in assay [10], 37.7%.

Consider `COc1ccc(N(CC(=O)NCCC[Te]c2ccccc2)C(=O)CNC(=O)OC(C)(C)C)cc1`, for which the growth in [1] is -15.5% (active); in assay [2] it was 1.45% (active); in assay [3], -6.97% (active); in [4], 1.88% (active); in assay [5] it was -23.9% (active); in assay [6], -19.9% (active). In addition, the growth in [7] was -0.481% (active); in assay [8] it was -9.26% (active); in assay [9] it was 73.3%; in assay [10], 86.9%.

Take `COc1cc(NCCCN=C(N)N)c2ncccc2c1`: the growth in assay [1] is 14.1%; in [2], 86.2%; in assay [3], 74%; in assay [4], 73%; in assay [5], 96.4%; in assay [6] it was 56.7%. Besides, the growth in assay [7] is -10.2% (active); in assay [8] it was 84.8%; in [9], 95.4%; in assay [10], 89.8%.

On to `CCCCCCCC[N+](C)(CCCCCCCC)CCCCCCCC`, for which the growth is -97% (active) in [1]; -86.2% (active) in assay [2]; -100% (active) in [3]; -92.2% (active) in assay [4]; -100% (active) in assay [5]; -70% (active) in assay [6]. Also, the growth in assay [7] is -99.9% (active); in assay [8] it was -100% (active); in [9], -95.7% (active); in [10], -60.7% (active).

Turning to `O=[N+]([O-])c1ccc([Se]C2CCCCC2Cl)c([N+](=O)[O-])c1` (stereo not given), the growth in [1] is 40.3%; in assay [2], 73.5%; in assay [3], 55.7%; in assay [4], 7.16% (active); in [5], 57.7%; in assay [6], 53.8%. Further, the growth in [7] is 63.3%; in [8], 45.5%; in [9], 128%; in assay [10], 102%.

On to `CC[C@H](C)[C@H](NC(=O)C12C3C4C1C1C2C3C41NC)C(=O)N(C)[C@H](C[C@@H](OC(C)=O)c1nc(C(=O)N[C@@H](Cc2ccccc2)C[C@H](C)C(=O)OC)cs1)C(C)C` (stereo not given in full), for which the growth in [1] was 31.6%; in [2] it was 41.4%; in assay [3], 51.9%; in [4], 16.9%; in assay [5], 6.43% (active); in assay [6], 34.1%. In addition, the growth in [7] was -4.71% (active); in assay [8] it was 31.4%; in assay [9], 19.1%; in assay [10] it was -15.5% (active).

Take `CNC(=O)Oc1cccc(C(F)(F)F)c1`: the growth in assay [1] is 108%; in [2], 90%; in [3], 125%; in assay [4], 107%; in assay [5], 114%; in assay [6], 106%. In addition, the growth was 95.2% in [7], 103% in assay [8], 105% in [9] and 107% in [10].

Consider `CC[C@H](C)[C@H](NC(=O)[C@H]1CCCCN1C)C(=O)N(C)[C@H](C[C@@H](O)c1nc(C(=O)N[C@@H](Cc2ccccc2)C[C@H](C)C(=O)O)cs1)C(C)C`, for which the growth was 94.8% in assay [1]; 99% in [2]; 105% in assay [3]; 82.4% in assay [4]; 95.6% in assay [5]; 57.8% in assay [6]. In addition, the growth in [7] is -18% (active); in assay [8], 87.1%; in [9], 90.2%; in [10] it was 83.6%.

`C[CH2][Sn]([Cl])([Cl])[CH2]C.Oc1ccccc1C=NCCN=Cc1ccccc1O`: the growth was 103% in assay [1]; 99.1% in assay [2]; 101% in assay [3]; 99.2% in [4]; 107% in [5]; 95.2% in assay [6]. The growth in assay [7] was 9.48% (active); in assay [8], 96%; in [9] it was 116%; in assay [10], 116%.

Consider `CC1=C2[C@@H](CC1)[C@]1(C)O[C@@](C(C)C)(C[C@H]1O)[C@H]2OC(=O)C1CC1c1ccccc1` (stereo not given in full), for which the growth in assay [1] is 102%; in assay [2], 75.6%; in assay [3] it was 109%; in assay [4], 81.7%; in assay [5], 102%; in assay [6], 73.3%. Besides, the growth was 72.7% in [7], 76.5% in assay [8], 97.9% in assay [9] and 90.5% in assay [10].
